Assay results from PubChem BioAssay.
For some assays here: Measured potencies and affinities stand elsewhere. Activity calls are given as the source filed them. Unless noted, how the calls were made is not given here.

Key:
[1] = antimalarial activity against Dd2 strain (AID 2302;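 active means growth inhibition above 50% at the single 2 µM test dose, taken to imply half-maximal potency below 2 µM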;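 further: 0% = DMSO untreated growth and 100% = chloroquine plus artemisinin killed control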); conditions: P. falciparum Dd2 in RBCs, LDH growth readout, 72 h; at 2 µM; stronger effect = higher value
[2] = HepG2 cytotoxicity, primary screen, cytotoxicity control for P. falciparum antimalarial project, cell-based, ATP luminescence (AID 2303;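 active means inhibition above 50%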;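 further: 0% = DMSO wells and 100% = digitonin-killed cells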); conditions: HepG2 viability, 24-48 h, at 10 µM, stronger effect = higher value
[3] = biological target: L-lactate dehydrogenase (Plasmodium falciparum (isolate CDC / Honduras)) (UniProt Q27743); assay: PfLDH activity inhibition – cell lysate, 3D7 strain, counter-screen for P. falciparum growth inhibition project (AID 2304);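 further: 0% = vehicle and 100% = reference inhibitor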; conditions: P. falciparum 3D7 crude extract, LDH APAD/NBT absorbance; at 2 µM; stronger effect = higher value
Sequence of L-lactate dehydrogenase (Plasmodium falciparum (isolate CDC / Honduras)) (Q27743 whole entry, looked up): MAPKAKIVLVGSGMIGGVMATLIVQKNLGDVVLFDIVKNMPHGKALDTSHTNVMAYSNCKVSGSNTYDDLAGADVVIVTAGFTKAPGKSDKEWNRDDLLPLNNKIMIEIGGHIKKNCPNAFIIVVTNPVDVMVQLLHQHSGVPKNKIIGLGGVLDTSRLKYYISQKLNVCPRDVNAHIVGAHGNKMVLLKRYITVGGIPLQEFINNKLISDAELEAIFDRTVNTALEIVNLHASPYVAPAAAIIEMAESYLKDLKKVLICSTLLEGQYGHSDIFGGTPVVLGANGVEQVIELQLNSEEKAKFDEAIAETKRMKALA

[4] = inhibition of 3D7 malaria parasite growth – strain 3D7 (AID 2306);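 further: 0% = DMSO wells and 100% = chloroquine plus artemisinin control wells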; conditions: P. falciparum 3D7 erythrocytic growth, LDH absorbance, 72 h; at 2 µM; stronger effect = higher value
[5] = biological target: Calcium-dependent protein kinase 1 (Plasmodium falciparum (isolate 3D7)) (UniProt P62344); assay: PfCDPK1 kinase inhibitors, biochemical, TCAMS library (AID 1159585; cut-off not given, nearly all actives have IC50 up to about 0.98 µM;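 further: inhibitors leave more ATP so luminescence rises with inhibition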); conditions: recombinant PfCDPK1, Kinase-Glo ATP depletion luminescence
Sequence of Calcium-dependent protein kinase 1 (Plasmodium falciparum (isolate 3D7)) (P62344 whole entry, looked up): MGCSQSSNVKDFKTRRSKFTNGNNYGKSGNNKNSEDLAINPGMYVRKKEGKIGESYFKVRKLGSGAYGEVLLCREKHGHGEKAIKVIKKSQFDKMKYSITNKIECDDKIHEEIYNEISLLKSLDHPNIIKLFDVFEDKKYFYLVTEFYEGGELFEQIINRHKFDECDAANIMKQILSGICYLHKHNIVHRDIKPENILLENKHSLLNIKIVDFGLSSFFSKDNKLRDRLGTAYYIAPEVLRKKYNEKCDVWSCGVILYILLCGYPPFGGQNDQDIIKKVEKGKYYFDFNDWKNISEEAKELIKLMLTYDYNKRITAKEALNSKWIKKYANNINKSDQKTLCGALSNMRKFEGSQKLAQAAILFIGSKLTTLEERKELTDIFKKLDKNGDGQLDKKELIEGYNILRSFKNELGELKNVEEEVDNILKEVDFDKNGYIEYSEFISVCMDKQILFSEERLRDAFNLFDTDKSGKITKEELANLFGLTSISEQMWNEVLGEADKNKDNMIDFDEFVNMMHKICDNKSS

[6] = biological target: Plasmodium falciparum protein kinase 6 (PK6, PF3D7_1337100) (UniProt Q8IDW1); assay: PfPK6 kinase inhibitors, biochemical, TCAMS library (AID 1159586); conditions: recombinant PfPK6, Kinase-Glo ATP depletion luminescence
Sequence of Plasmodium falciparum protein kinase 6 (PK6, PF3D7_1337100) (Q8IDW1 1-305): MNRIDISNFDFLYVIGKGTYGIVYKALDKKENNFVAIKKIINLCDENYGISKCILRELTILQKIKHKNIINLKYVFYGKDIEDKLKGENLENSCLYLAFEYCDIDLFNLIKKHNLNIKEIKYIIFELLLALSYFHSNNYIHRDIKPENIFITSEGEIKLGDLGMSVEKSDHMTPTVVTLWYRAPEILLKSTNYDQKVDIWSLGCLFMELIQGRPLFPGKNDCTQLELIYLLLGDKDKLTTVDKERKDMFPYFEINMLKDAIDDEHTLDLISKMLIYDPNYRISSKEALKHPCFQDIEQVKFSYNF

[7] = biological target: Protein kinase 7 (PK7), Plasmodium falciparum 3D7 (PF3D7_0213400) (UniProt Q7YTF7); assay: inhibition of Plasmodium PK7 catalytic activity – biochemical, TCAMS antimalarial set, Kinase-Glo luminescence (AID 1159587); conditions: recombinant PfPK7, Kinase-Glo ATP depletion luminescence
Sequence of Protein kinase 7 (PK7), Plasmodium falciparum 3D7 (PF3D7_0213400) (Q7YTF7 1-343): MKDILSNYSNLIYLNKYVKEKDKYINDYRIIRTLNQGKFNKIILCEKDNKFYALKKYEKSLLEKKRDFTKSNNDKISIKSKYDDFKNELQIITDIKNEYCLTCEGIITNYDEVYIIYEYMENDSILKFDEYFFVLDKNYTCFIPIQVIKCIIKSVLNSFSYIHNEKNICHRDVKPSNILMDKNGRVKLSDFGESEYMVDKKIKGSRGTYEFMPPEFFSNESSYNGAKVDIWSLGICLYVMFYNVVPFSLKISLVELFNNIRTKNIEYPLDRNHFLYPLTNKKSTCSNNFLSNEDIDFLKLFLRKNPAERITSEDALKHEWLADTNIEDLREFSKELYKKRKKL

[8] = biological target: Calcium-dependent protein kinase 4 (Plasmodium falciparum (isolate 3D7)) (UniProt Q8IBS5); assay: PfCDPK4 kinase inhibitors, biochemical, TCAMS library (AID 1159588; cut-off not given, nearly all actives have IC50 up to about 0.91 µM); conditions: recombinant PfCDPK4, Kinase-Glo ATP depletion luminescence
Sequence of Calcium-dependent protein kinase 4 (Plasmodium falciparum (isolate 3D7)) (Q8IBS5 whole entry, looked up): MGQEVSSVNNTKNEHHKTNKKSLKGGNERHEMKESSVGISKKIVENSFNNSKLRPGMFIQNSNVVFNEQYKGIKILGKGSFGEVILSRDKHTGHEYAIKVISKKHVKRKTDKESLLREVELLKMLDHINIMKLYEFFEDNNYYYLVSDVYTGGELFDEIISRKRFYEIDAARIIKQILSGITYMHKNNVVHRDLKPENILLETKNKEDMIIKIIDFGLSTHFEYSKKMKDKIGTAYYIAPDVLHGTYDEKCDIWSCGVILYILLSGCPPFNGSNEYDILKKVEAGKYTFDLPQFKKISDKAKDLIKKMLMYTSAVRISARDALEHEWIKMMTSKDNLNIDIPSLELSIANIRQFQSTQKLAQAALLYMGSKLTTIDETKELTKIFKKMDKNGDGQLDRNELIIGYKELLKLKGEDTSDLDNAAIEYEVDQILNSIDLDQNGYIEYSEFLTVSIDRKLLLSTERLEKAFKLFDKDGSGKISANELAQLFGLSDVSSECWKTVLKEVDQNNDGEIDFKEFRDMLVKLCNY

O=C(NC1CCN(Cc2ccccc2O)C1)c1ccc(-c2ccccc2)cc1 (stereo unspecified)
active: growth inhibition [4] 99%
inactive: growth inhibition [1] 25% | inhibition [2] -5% | inhibition [3] 4% | outcome [5] | outcome [6] | outcome [7] | outcome [8]

c1ccc(-c2ccc(CNCCCNc3nc4ccccc4[nH]3)cc2)cc1
inactive: growth inhibition [1] 0% | inhibition [2] 20% | inhibition [3] -4% | outcome [5] | outcome [6] | outcome [7] | outcome [8]
active: growth inhibition [4] 95%

COc1ccc2ncc(Cl)c(N3CCC(CCNCc4ccc5c(n4)NC(=O)CS5)CC3)c2c1
active: growth inhibition [1] 82% | growth inhibition [4] 89%
inactive: inhibition [2] 33% | inhibition [3] 0% | outcome [5] | outcome [6] | outcome [7] | outcome [8]

O=C(/C=C/c1ccc(Cl)c(Cl)c1)NCCCCCN1CCCC(C(=O)Nc2ccc(F)c(Cl)c2)C1 (stereo unspecified)
active: growth inhibition [4] 99%
inactive: growth inhibition [1] 2% | inhibition [2] 28% | inhibition [3] 1% | outcome [5] | outcome [6] | outcome [7] | outcome [8]

O=C(Nc1ccccc1)Nc1ccc(-c2cccc(-c3nc4ccc(C(F)(F)F)cc4[nH]3)c2)cc1
active: growth inhibition [1] 73% | inhibition [2] 59% | growth inhibition [4] 101%
inactive: inhibition [3] 4% | outcome [5] | outcome [6] | outcome [7] | outcome [8]

O=C(Nc1ccc(C(=O)Nc2ccc(C3=NCCN3)cc2)cc1)Nc1ccc(C2=NCCN2)cc1
inactive: inhibition [2] -8% | inhibition [3] -7% | outcome [5] | outcome [6] | outcome [7] | outcome [8]
active: growth inhibition [1] 95% | growth inhibition [4] 94%

CC(C)(C)c1ccc(CN2CCC(CNC(=O)c3cc(-c4ccccc4C(F)(F)F)cs3)C2)cc1 (stereo unspecified)
active: inhibition [2] 61% | growth inhibition [4] 92%
inactive: growth inhibition [1] 11% | inhibition [3] -3% | outcome [5] | outcome [6] | outcome [7] | outcome [8]

COc1c(I)cc(Cc2cnc(N)nc2N)cc1I
active: growth inhibition [4] 91%
inactive: growth inhibition [1] 0% | inhibition [2] 5% | inhibition [3] -8% | outcome [5] | outcome [6] | outcome [7] | outcome [8]

FC(F)(F)c1ccc2nc(-c3cccc(-c4cccc(CNCCN5CCNCC5)c4)c3)[nH]c2c1
active: growth inhibition [4] 92%
inactive: growth inhibition [1] 18% | inhibition [2] 29% | inhibition [3] 4% | outcome [5] | outcome [6] | outcome [7] | outcome [8]

CN(C)C(CNC(=O)c1cc(-c2ccncc2)c(-c2ccc(NC(=O)Nc3cccc(Cl)c3)cc2)o1)c1ccccc1 (stereo unspecified)
active: growth inhibition [1] 100% | growth inhibition [4] 101%
inactive: inhibition [2] 12% | inhibition [3] -1% | outcome [5] | outcome [6] | outcome [7] | outcome [8]

CC1(C)CCCN(c2ncc(-c3cccc(CNCc4ccccc4O)c3)cn2)C1
inactive: inhibition [2] 35% | inhibition [3] -4% | outcome [5] | outcome [6] | outcome [7] | outcome [8]
active: growth inhibition [1] 82% | growth inhibition [4] 96%

C[C@]12CC3CC(Nc4nc(N5CCOCC5)nc5ccccc45)(C1)C[C@@](C)(C3)C2
active: growth inhibition [4] 95%
inactive: growth inhibition [1] 14% | inhibition [2] 31% | inhibition [3] -5% | outcome [5] | outcome [6] | outcome [7] | outcome [8]

COc1ccc(C(c2ccc(N(C)C)cc2)c2ccc(N(C)C)cc2)cc1
inactive: inhibition [3] 1% | outcome [5] | outcome [6] | outcome [7] | outcome [8]
active: growth inhibition [1] 99% | inhibition [2] 72% | growth inhibition [4] 101%

CCCCCCN(C(=O)OCc1ccccc1)[C@@H]1CCN(C(=O)OC(C)(C)C)C[C@H]1C(=O)OCC
active: growth inhibition [1] 96% | growth inhibition [4] 96%
inactive: inhibition [2] 9% | inhibition [3] -6% | outcome [5] | outcome [6] | outcome [7] | outcome [8]

Cc1nc2nc(N)nc(N)c2c(C)c1Cc1ccc(C(N)=O)cc1
inactive: growth inhibition [1] -3% | inhibition [3] 3% | outcome [5] | outcome [6] | outcome [7] | outcome [8]
active: inhibition [2] 55% | growth inhibition [4] 97%

CC1CCCC(NCc2c(O)ccc3ccccc23)C1 (stereo unspecified)
inactive: growth inhibition [1] 25% | inhibition [2] 10% | inhibition [3] 1% | outcome [5] | outcome [6] | outcome [7] | outcome [8]
active: growth inhibition [4] 93%

O=C(/C=C/c1ccc(Cl)c(Cl)c1)NCCCCCN1CCC(NC(=S)Nc2ccc(Cl)cc2)CC1
active: inhibition [2] 62% | growth inhibition [4] 99%
inactive: growth inhibition [1] 41% | inhibition [3] -1% | outcome [5] | outcome [6] | outcome [7] | outcome [8]

Cc1ccc(C(=O)Nc2cc(S(=O)(=O)N3CCCC3)ccc2OCC(F)(F)F)cc1
inactive: growth inhibition [1] 3% | inhibition [2] -2% | inhibition [3] 3% | outcome [5] | outcome [6] | outcome [7] | outcome [8]
active: growth inhibition [4] 93%

CCc1ccccc1N1CCN(CCCCNC(=O)c2ccc(NC(=O)c3ccc(Cl)cc3)cc2)CC1
active: growth inhibition [4] 96%
inactive: growth inhibition [1] 4% | inhibition [2] 21% | inhibition [3] -4% | outcome [5] | outcome [6] | outcome [7] | outcome [8]

CCCCCCCN1CC[C@@H](CCCc2ccnc3ccc(OCCC4CCNCC4)cc23)[C@@H](CC)C1
inactive: inhibition [3] -4% | outcome [5] | outcome [6] | outcome [7] | outcome [8]
active: growth inhibition [1] 100% | inhibition [2] 94% | growth inhibition [4] 104%

O=C(Nc1ccc(-c2cccc(-c3nc4ccccc4[nH]3)c2)cc1)Nc1ccc2c(c1)OCO2
inactive: inhibition [3] 0% | outcome [5] | outcome [6] | outcome [7] | outcome [8]
active: growth inhibition [1] 65% | inhibition [2] 55% | growth inhibition [4] 102%

COc1cc(Cc2cnc(N)nc2N)c2ccsc2c1OC
inactive: growth inhibition [1] 4% | inhibition [2] 5% | inhibition [3] 0% | outcome [5] | outcome [6] | outcome [7] | outcome [8]
active: growth inhibition [4] 92%

O=C(Nc1ccc(OC2CCN(Cc3ccc(F)cc3)CC2)c(Cl)c1)c1ccco1
inactive: inhibition [2] 2% | inhibition [3] -4% | outcome [5] | outcome [6] | outcome [7] | outcome [8]
active: growth inhibition [1] 95% | growth inhibition [4] 95%

CCn1c(-c2nonc2N)nc2c(Cl)ncc(O[C@H](CCN)c3ccccc3F)c21
active: growth inhibition [1] 88% | growth inhibition [4] 96%
inactive: inhibition [2] 15% | inhibition [3] -2% | outcome [5] | outcome [6] | outcome [7] | outcome [8]

O=C(NCCCN1CCC(N2CCCCC2)CC1)c1ccc2nc(N3CCCCC3)sc2c1
inactive: growth inhibition [1] 20% | inhibition [2] 11% | inhibition [3] -1% | outcome [5] | outcome [6] | outcome [7] | outcome [8]
active: growth inhibition [4] 89%

O=C(N[C@@H](CC1CCCCC1)C(=O)NCCc1ccc(Cl)c(Cl)c1)c1ccc(O)c(-c2ccc(Cl)c(Cl)c2)c1
inactive: inhibition [2] -11% | inhibition [3] -2% | outcome [5] | outcome [6] | outcome [7] | outcome [8]
active: growth inhibition [1] 99% | growth inhibition [4] 100%

CC1(C)N=C(N)N=C(N)N1OCc1nc(N)nc(Nc2ccccc2)n1
active: growth inhibition [4] 98%
inactive: growth inhibition [1] -4% | inhibition [2] 3% | inhibition [3] -2% | outcome [5] | outcome [6] | outcome [7] | outcome [8]

COc1ccc2ncc(F)c(CCN3C[C@H](CNCc4ccc(F)cc4)[C@H](O)C3)c2n1
active: growth inhibition [4] 93%
inactive: growth inhibition [1] 21% | inhibition [2] 38% | inhibition [3] -1% | outcome [5] | outcome [6] | outcome [7] | outcome [8]

CC1(C)N=C(N)N=C(N)N1OCc1ccc2c(c1)OCO2
active: growth inhibition [1] 86% | inhibition [2] 66% | growth inhibition [4] 93%
inactive: inhibition [3] -3% | outcome [5] | outcome [6] | outcome [7] | outcome [8]

COc1ccc(-c2ccc(NC(=O)c3ccc(Cl)cc3)cc2)cc1CN(C)CCN(C)C
active: growth inhibition [1] 61% | growth inhibition [4] 97%
inactive: inhibition [2] 37% | inhibition [3] -2% | outcome [5] | outcome [6] | outcome [7] | outcome [8]

CCCC(CCC)n1ccc2c3c(N)nc(N)nc3ccc21
inactive: inhibition [3] -2% | outcome [5] | outcome [6] | outcome [7] | outcome [8]
active: growth inhibition [1] 97% | inhibition [2] 66% | growth inhibition [4] 98%

O=C(/C=C/c1ccc(Cl)c(Cl)c1)NCCCCCN1CCC(NC(=O)c2ccc(F)cc2)CC1
active: growth inhibition [4] 102%
inactive: growth inhibition [1] 13% | inhibition [2] 14% | inhibition [3] -1% | outcome [5] | outcome [6] | outcome [7] | outcome [8]

Cc1cc(NN=Cc2ccccc2Cl)c2cc(C(F)(F)F)ccc2n1
inactive: inhibition [2] -4% | inhibition [3] -4% | outcome [5] | outcome [6] | outcome [7] | outcome [8]
active: growth inhibition [1] 75% | growth inhibition [4] 100%

CCCCn1c(C(C)Oc2ccc(Cl)cc2Cl)nc2cc(S(N)(=O)=O)ccc21 (stereo unspecified)
inactive: growth inhibition [1] 45% | inhibition [2] 24% | inhibition [3] -2% | outcome [5] | outcome [6] | outcome [7] | outcome [8]
active: growth inhibition [4] 94%

COc1ccc(Cn2c(N3CCN(S(=O)(=O)c4ccc(OC)cc4)CC3)nc3c2c(=O)n(CC2CC2)c(=O)n3CC2CC2)cc1
inactive: growth inhibition [1] 39% | inhibition [2] -12% | inhibition [3] -3% | outcome [5] | outcome [6] | outcome [7] | outcome [8]
active: growth inhibition [4] 92%

CC(C)CC(=O)N(Cc1ccc(-c2ccc(CNC3Cc4ccccc4C3)cc2)cc1)C1CCNCC1
inactive: inhibition [2] 20% | inhibition [3] -5% | outcome [5] | outcome [6] | outcome [7] | outcome [8]
active: growth inhibition [1] 65% | growth inhibition [4] 85%

CC(=O)c1cccc(NC(=O)N2CCCN(CCCCCNC(=O)/C=C/c3ccc(Cl)c(Cl)c3)CC2)c1
active: growth inhibition [4] 93%
inactive: growth inhibition [1] 0% | inhibition [2] 13% | inhibition [3] -5% | outcome [5] | outcome [6] | outcome [7] | outcome [8]
